Growth data for nine molecules are collected here from PubChem BioAssay (NCI).

Assay in all cases: NCI-60 one-dose screen, 48 h (100 = growth as untreated, 0 = no growth, -100 = all killed)
Experiment [1] deals with K-562 leukemia. As to conditions: 10 µM unless noted.
Experiment [2] deals with MALME-3M melanoma. Conditions: 10 µM unless noted.
The test system of experiment [3] is MDA-MB-231 breast. Conditions: 10 µM unless noted.
The subject of experiment [4] is RXF 393 renal. As to conditions: 10 µM unless noted.
The test system of experiment [5] is SF-268 CNS. Conditions: 10 µM unless noted.
Experiment [6] deals with SF-295 CNS. Conditions: 10 µM unless noted.
Experiment [7] concerns SF-539 CNS. Conditions: 10 µM unless noted.
For experiment [8], the system named is UACC-257 melanoma. Conditions: 10 µM unless noted.
Experiment [9] has as its system M14 melanoma. Conditions: 10 µM unless noted.
Experiment [10] has as its system HCT-15 colon. As to conditions: 10 µM unless noted.
Experiment [11] relates to HT29 colon. As to conditions: 10 µM unless noted.
The subject of experiment [12] is SNB-19 CNS. As to conditions: 10 µM unless noted.
For experiment [13], the system named is U251 CNS. Conditions: 10 µM unless noted.
The subject of experiment [14] is PC-3 prostate. Conditions: 10 µM unless noted.
Experiment [15] deals with UACC-62 melanoma. As to conditions: 10 µM unless noted.
In experiment [16] the test system is LOX IMVI melanoma. As to conditions: 10 µM unless noted.
Experiment [17] has as its system SK-MEL-28 melanoma. As to conditions: 10 µM.
The subject of experiment [18] is SK-MEL-2 melanoma. Conditions: 10 µM unless noted.
In experiment [19] the test system is SK-MEL-5 melanoma. As to conditions: 10 µM unless noted.
The subject of experiment [20] is SNB-75 CNS. Conditions: 10 µM unless noted.

About 83,000 compounds went through this panel and 20% of them were active in at least one assay; those are over-represented in the sample as a whole.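 Testing used 96-well plates and a 48-hour single-concentration exposure. Example: -40 means 40% of the starting cells died.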 Values without a mark were called inactive. Active and inactive are the calls of the source. Rule for the calls: active = growth percent below 10; inactive = the rest.

Regarding `O=C(N=Nc1c(O)[nH]c2ccccc12)c1oc2ccccc2c1CN1CCN(c2ccccc2)CC1`, the growth was 16.5% in [1]; -64.6% (active) in experiment [2]; 24.6% in [3]; -67.6% (active) in experiment [4]; 10.8% in experiment [5]; 13% in experiment [6]. Besides, the growth is 8.4% (active) in experiment [7]; 20.1% in [8]; -8.59% (active) in experiment [9]; -8.29% (active) in [10]; 15.8% in experiment [11]; 18.6% in experiment [12]. Also, the growth in experiment [13] was -22.2% (active); in [14] it was -22.2% (active); in experiment [15], 4.02% (active); in experiment [16], 2.72% (active); in experiment [17] it was -31.8% (active); in [18], 72.9%.
As to `CCCSC1=NC2C(N(CC)C(=O)N2CC)N1/N=C/C=C/c1ccccc1[N+](=O)[O-]` (configuration not stated), the growth in [1] was 8.86% (active); in experiment [2], 74.3%; in [3] it was 22.6%; in experiment [4] it was 0.465% (active); in experiment [5], 48.1%; in experiment [6], 12.9%. For the same molecule, the growth in [7] is -11.9% (active); in experiment [8], 70.8%; in [9] it was 1.77% (active); in [10], 16.1%; in experiment [11], 9.1% (active); in [12], 29.6%. The growth in [13] is 21.7%; in experiment [14] it was 24.9%; in [16], 37.7%; in experiment [17] it was 63.5%; in experiment [18] it was 48.6%.
Turning to `O=c1oc2ccc(Cl)cc2c(=O)n1-c1cc(C(F)(F)F)cc(C(F)(F)F)c1`, the growth in experiment [1] was 8.63% (active); in [2] it was -33.8% (active); in experiment [3], -21.9% (active); in experiment [4], -5.99% (active); in experiment [5] it was 3.66% (active); in experiment [6], -65.1% (active). The growth in experiment [7] is -5.73% (active); in experiment [8] it was -14.7% (active); in experiment [9], -22.5% (active); in [10], -5.03% (active); in experiment [11] it was 1.92% (active); in experiment [12], 13.5%. Moreover, the growth in experiment [13] was -15.2% (active); in experiment [14] it was 11.9%; in experiment [16] it was -15.5% (active); in experiment [17], -18.9% (active); in experiment [18], -34.2% (active).
Regarding `CCCc1c(C)c2sc(=O)[nH]c2[nH]c1=O`, the growth in [1] is 107%; in experiment [2], 108%; in experiment [3] it was 105%; in experiment [4] it was 107%; in experiment [5] it was 99.6%; in experiment [6] it was 108%. The growth in experiment [7] is 96.7%; in experiment [8] it was 103%; in experiment [9], 108%; in experiment [10], 103%; in experiment [11], 110%; in experiment [12], 101%. The growth in experiment [13] was 99.5%; in experiment [19], 100%; in experiment [15], 105%; in [16], 100%; in [17], 110%; in experiment [18], 108%.
Regarding `COC(=O)c1cc2c(n1Cc1ccccc1)-c1oncc1CCC2`, the growth was 17.8% in experiment [1]; 49.5% in experiment [2]; 64.2% in experiment [3]; 73.7% in [4]; 86.8% in experiment [5]; 74.7% in [6]. Further, the growth in experiment [7] is 69.1%; in experiment [8] it was 76.2%; in experiment [10] it was 40.9%; in [11] it was 30.9%; in experiment [20] it was 67.2%; in experiment [12] it was 81.8%. Besides, the growth was 68.6% in experiment [13]; 77.4% in experiment [14]; 58.6% in experiment [19]; 49.7% in experiment [15]; 67.8% in experiment [16]; 62.5% in experiment [17]. Besides, the growth in experiment [18] is 47.7%.
On to `CCOC(=O)C1=C(C)c2ccc(OC)c(OC)c2C1`, for which the growth in experiment [1] is 102%; in experiment [2], 123%; in experiment [3], 117%; in [4] it was 93.8%; in experiment [5], 108%; in experiment [6], 99.5%. For the same molecule, the growth was 91.9% in experiment [7]; 98.4% in [8]; 97.3% in [10]; 95% in [11]; 89.9% in experiment [20]; 104% in experiment [12]. Moreover, the growth in [13] is 90.4%; in [14] it was 102%; in experiment [19], 96.3%; in experiment [15] it was 98.5%; in experiment [16], 96.1%; in experiment [18], 89.5%.
`CCN1C(=O)N(c2ccccc2)C2NN=c3s/c(=C4\C(=O)N(C(C)C)c5ccccc54)c(=O)n3C21` (configuration not stated): the growth in experiment [1] is 10.6%; in experiment [2], 65.2%; in experiment [3], 32.9%; in [4], -6.1% (active); in experiment [5] it was 36.7%; in experiment [6], 17.9%. The growth in experiment [7] was -2.62% (active); in experiment [8], 76.4%; in experiment [9] it was 10.9%; in experiment [10], 17.7%; in [11], 9.74% (active); in [12], 35.7%. For the same molecule, the growth in experiment [13] was 25.9%; in experiment [14] it was 25.7%; in experiment [15], 37.6%; in experiment [16], 31.4%; in experiment [17] it was 62.8%; in experiment [18], 48.8%.
Take `COc1ccc(C2=C(c3cccc(OC)c3)C(=O)c3ccc(C)nc3C2=O)cc1`: the growth was 19.9% in [1]; 52.4% in experiment [2]; 29.4% in experiment [3]; 33.3% in experiment [4]; 48% in [5]; 56.2% in experiment [6]. Further, the growth was 43% in experiment [7]; 67.8% in [8]; 18.6% in [10]; 87.8% in experiment [11]; 23.6% in experiment [20]; 43.9% in [12]. The growth in experiment [13] was 37.6%; in experiment [14], 52.1%; in experiment [19], 34.6%; in experiment [15] it was 46.7%; in experiment [16], 30.6%; in experiment [17] it was 50.7%. Besides, in experiment [18], the growth is 42.8%.
Regarding `O=C(CN1C=NC2C(N3CCOCC3)=NC=NC21)c1ccc(Br)cc1` (configuration not stated), the growth in experiment [1] is 106%; in experiment [2], 104%; in experiment [3], 105%; in experiment [4], 103%; in experiment [5], 98.9%; in experiment [6], 97.9%. Also, the growth was 100% in [7]; 105% in [8]; 107% in [9]; 101% in [10]; 107% in experiment [11]; 97.2% in experiment [12]. Besides, the growth was 99.8% in experiment [13]; 95.5% in experiment [14]; 93.1% in [15]; 97.3% in [16]; 111% in experiment [17]; 94.4% in experiment [18].
